In the library only some 5.7% were active in any assay of this set; here they are far more common.
DAX1 inh-1: DAX1 (NR0B1) inhibitors on StAR promoter, primary screen, cell-based, luminescence, SF-1 (NR5A1), full-length DAX-1 | inhibition, % at 6.8 µM | HEK293T StAR-luciferase reporter, SF-1/DAX-1 repression relief | AID 652010, 2013 | actives 1.1% (n = 370,000);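 active = inhibition above the mean over all tested compounds plus 3 SD, cut at about 3.6% in these data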;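 also: 0% = DAX-1 cells with DMSO and 100% = cells lacking DAX-1 with DMSO; higher inhibition means more luminescence from relief of DAX-1 repression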
AHR activator: AHR activators, primary screen, cell-based, luminescence, luciferase reporter, human; AHR-responsive luciferase reporter cells; Aryl hydrocarbon receptor (Homo sapiens), P35869; actives 2.5% (n = 320,000); activation, % at 5 µM; in the data active = activation above about 47%;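 also: 0% = vehicle wells and 100% = reference agonist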
DAX1 inh-2: DAX1 (NR0B1) inhibitors, primary screen, cell-based, HEK293, Gal4-DAX1, luciferase luminescence. Nuclear receptor subfamily 0 group B member 1 (Homo sapiens), P51843. HEK293 Gal4-DAX1 luciferase reporter. inhibition, % at 6.75 µM. actives 0.99% (n = 340,000);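 active = inhibition above the mean over all tested compounds plus 3 SD, cut at about 4.2% in these data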;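 also: 0% = DAX1-transfected cells with DMSO and 100% = empty-vector control cells with DMSO; inhibition shows as a rise in luminescence from relieved DAX1 repression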
Target sequence (P51843 207-470 limits assumed): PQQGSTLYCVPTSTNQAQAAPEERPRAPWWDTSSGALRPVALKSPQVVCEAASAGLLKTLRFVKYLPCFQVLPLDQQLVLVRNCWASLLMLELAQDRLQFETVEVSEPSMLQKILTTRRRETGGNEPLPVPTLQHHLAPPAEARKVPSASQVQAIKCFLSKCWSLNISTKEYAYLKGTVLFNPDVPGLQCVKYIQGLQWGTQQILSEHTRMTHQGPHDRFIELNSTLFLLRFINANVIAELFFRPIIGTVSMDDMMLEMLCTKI
hcDAF-12 act: H. contortus DAF-12 nuclear receptor activators, primary screen, cell-based, luminescence, HEK293, lit1-tk-luc reporter | HEK293 hcDAF-12 lit1-tk-luc reporter; 0% DMSO, 100% Δ7-dafachronic acid | activation, % at 6.8 µM | actives 1.4% (n = 370,000) | AID 652067, 2013;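 active = activation above the mean of all tested compounds plus 3 SD, cut at about 5.5% in these data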;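 also: 100% = response to 3 µM Δ7-dafachronic acid high control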
ssDAF-12 act: S. stercoralis DAF-12 nuclear receptor activators, primary screen, cell-based, luminescence, HEK293, GRIP1 co-expression, lit1-tk-luc; Nuclear hormone receptor DAF-12 (Strongyloides stercoralis); HEK293 ssDAF-12/GRIP1 lit1-tk-luc reporter; % of 3 µM dafachronic acid response; activation, % at 6.8 µM; actives 1% (n = 370,000); AID 652126, 2013;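 active = activation above the mean over all tested compounds plus 3 SD, cut at about 0.9% in these data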;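 also: 0% = DMSO-only wells and 100% = 3 µM delta7-dafachronic acid wells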
hgDAF-12 ag: H. glycines DAF-12 receptor agonists, primary screen, cell-based, luminescence, HEK293, GAL4 fusion, UAS-luciferase. Nuclear hormone receptor DAF-12 (Heterodera glycines), GAL4 fusion. HEK293 GAL4-hgDAF12 UAS-luciferase reporter, agonist luminescence; normalized to butyrate control. activation, % at 6.8 µM. actives 1.8% (n = 370,000);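 active = activation above a cutoff set at the mean of all screened compounds plus 3 SD, cut at about 10% in these data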;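 also: 0% = DMSO wells and 100% = sodium butyrate wells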
AHR act cf: AHR activators, confirmation, cell-based, luminescence, luciferase reporter, human; AID 2845, 2010; activation, % at 9 µM; actives 87% (n = 2,300); shares compounds with AHR activator; human cells, AHR-responsive luciferase reporter; in the data active = activation above about 49%;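 also: HepG2 hepatoma cells carrying a DRE-driven firefly luciferase reporter; 0% = vehicle wells and 100% = reference agonist wells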
PXR counter: human PXR activators, counter-screen for AHR activator project, cell-based, luciferase luminescence. shares compounds with AHR activator. cell-based PXR reporter. activation, % at 11.6 µM. actives 88% (n = 2,300). AID 434939, 2010; in the data active = activation above about 11%;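 also: human hepatoma DPX-2 cells expressing full-length human PXR; 0% = DMSO and 100% = reference agonist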
Target sequence (O75469 whole entry, looked up): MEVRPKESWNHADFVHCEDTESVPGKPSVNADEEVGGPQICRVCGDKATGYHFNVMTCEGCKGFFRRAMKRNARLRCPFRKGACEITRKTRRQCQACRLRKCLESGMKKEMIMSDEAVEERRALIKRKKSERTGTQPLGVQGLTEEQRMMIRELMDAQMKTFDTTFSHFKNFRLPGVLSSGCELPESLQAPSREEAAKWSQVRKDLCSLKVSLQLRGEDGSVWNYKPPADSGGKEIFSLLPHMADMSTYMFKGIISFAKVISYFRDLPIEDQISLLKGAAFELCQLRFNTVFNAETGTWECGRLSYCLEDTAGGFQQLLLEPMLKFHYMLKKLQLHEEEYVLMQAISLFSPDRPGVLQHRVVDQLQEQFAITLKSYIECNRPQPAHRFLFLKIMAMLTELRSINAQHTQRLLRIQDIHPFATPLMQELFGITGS
The depositor's hits bear a star; / = no result shown.

SMILES | DAX1 inh-1 | AHR activator | DAX1 inh-2 | hcDAF-12 act | ssDAF-12 act | hgDAF-12 ag | AHR act cf | PXR counter
Cn1c(=O)n(CCc2ccccc2)c2ccccc21 | 0 | 125* | 0 | 1 | -1 | 1 | 111* | 40*
CC(C)n1cnc2c(Nc3ccc(F)c(Cl)c3)nc(NCCO)nc21 | -1 | 93* | -1 | -1 | -1 | 0 | 69* | 135*
C/C(=N\NC(=O)c1ccc(F)cc1)c1cccc(NC(=O)c2cccc(F)c2)c1 | 1 | 29 | 0 | 3 | -1 | 3 | / | /
O=C1CC(c2ccccc2)CC(O)=C1C=Nc1ccc(O)cc1 (stereo unspecified) | -1 | 83* | 2 | -1 | -2 | -3 | 67* | 14*
NNc1nc2c(-c3ccc(F)cc3)nnn2c2ccccc12 | 2 | 102* | 2 | 6.4* | 1.3* | 10* | 128* | 35*
CCc1ccc(N(CC(=O)N2CCCC2)S(C)(=O)=O)cc1 | 1 | / | -1 | -1 | 1 | 1 | / | /
COc1ccc(C(C(=O)NCc2ccccc2)n2c(=O)c(-c3cc4ccccc4[nH]3)nc3ccccc32)cc1 (stereo unspecified) | 2 | / | / | 3 | 0 | 4 | / | /
COc1cc(OC)cc(C(=O)Nc2ncn[nH]2)c1 | 0 | 11 | 1 | -1 | -1 | 0 | / | /
COc1cc(NC(=O)C/C(C)=N/NC(=O)C(=O)NCCO)c(OC)cc1Cl | 0 | 81* | 4 | 1 | -1 | 1 | 14 | 11*
COc1ccc(Cc2nnc(NC(=O)c3cc(OC)cc(OC)c3)s2)cc1 | 0 | 82* | 1 | 0 | -1 | 0 | 76* | 12*
CC(C)(C)OC(=O)C[C@@H]1C/C=C\C[C@@H](CC(=O)N[C@@H](CO)Cc2ccccc2)C(=O)NC[C@@H](c2ccccc2)OC1=O | 0 | -1 | -1 | -2 | -1 | -2 | / | /
CC(=O)c1c(C)[nH]c(C(=O)CSc2nnc(-c3cccs3)n2Cc2ccccc2)c1C | -1 | 7 | -2 | -1 | -2 | -3 | / | /
CCN(CC)S(=O)(=O)c1ccc2[nH]c(=O)cc(C(=O)Nc3ccc(C)cc3)c2c1 | 0 | 11 | 0 | 2 | -1 | 3 | / | /
O=C(Nc1ccccc1C(=O)Nc1ccc(Cl)cc1)c1cccnc1 | -1 | 86* | 0 | -3 | -2 | -1 | 56* | 31*
CC(=O)Nc1ccc(NC(=O)CCNS(=O)(=O)c2cccc3nsnc23)cc1 | / | -2 | 0 | / | / | / | / | /
CCc1ccc2oc(C(=O)NCCc3ccc(S(N)(=O)=O)cc3)cc(=O)c2c1 | -1 | 1 | -1 | -2 | -1 | 0 | / | /
O=C(Nc1nccs1)c1ccc2sc([C@H]3C[C@H](O)[C@@H](CO)O3)nc2c1 | 1 | / | / | 1 | 0 | 7 | / | /
Cc1ccc(NC(=O)COC(=O)C2COc3ccccc3O2)cc1 (stereo unspecified) | -1 | 1 | 1 | -1 | -1 | 1 | / | /
N=c1n(CC(=O)c2cccs2)c2ccccc2n1Cc1ccccc1 | 0 | 9 | -1 | -1 | 0 | -1 | / | /
COc1cc(NC(=O)C/C(C)=N/NC(=O)c2ccccn2)c(OC)cc1Cl | 2 | 114* | 1 | 4 | 0 | 13* | 70* | 14*
O=C(CN1CCOCC1)Nc1nc2ccc([N+](=O)[O-])cc2s1 | -1 | 133* | -1 | 1 | -1 | 2 | 91* | /
COCc1ccc(C(=O)N(C)CC2CCCN(CCc3ccc(Cl)cc3)C2)o1 (stereo unspecified) | 0 | -1 | 0 | -1 | -1 | -2 | / | /
CCOC(=O)c1ccc(N2Cc3ccccc3C2=NC(=O)c2cccs2)cc1 | 2 | / | 0 | -1 | -1 | 1 | / | /
Cc1cccc2cc3c(N)c(C(=O)N4CCOCC4)sc3nc12 | 0 | 81* | 0 | 1 | -1 | 4 | 78* | /
O=C(NC(=S)Nc1cccc(F)c1)c1cccc([N+](=O)[O-])c1 | -1 | 96* | -2 | 0 | -1 | 1 | 40 | 30*
SMILES | DAX1 inh-1 | AHR activator | DAX1 inh-2 | hcDAF-12 act | ssDAF-12 act | hgDAF-12 ag | AHR act cf | PXR counter
COc1cc(NS(=O)(=O)c2ccc(NC(=O)CCC(=O)O)cc2)nc(OC)n1 | 0 | -1 | 1 | -1 | -1 | 5 | / | /
O=C(Cc1ccc(Cl)cc1)Nc1ccc(Br)cn1 | 0 | 0 | -2 | -3 | -1 | 4 | / | /
CCn1nnnc1NC(=O)c1cc(OC)c(OC)c(OC)c1 | 0 | 128* | 1 | -1 | -2 | 1 | 101* | 11*
CCOc1ccc(NC(=O)CNC(=O)COc2ccccc2)cc1 | -1 | 121* | 0 | 2 | -1 | 2 | 15 | 11*
C=CCCC1CN(Cc2ccc(OC)cc2)S(=O)(=O)c2c(NCc3cc(OC)c(OC)c(OC)c3)cccc2O1 (stereo unspecified) | -4 | / | / | -4 | -2 | -3 | / | /
C/C(=N/NC(=S)Nc1cccc(C)c1)c1cccc([N+](=O)[O-])c1 | 0 | 106* | 0 | 0 | -1 | 7 | 83* | 100*
CO[C@@H]1[C@H](O)CC[C@]2(O)CN(c3ccc(F)cc3)[C@](C)([C@H](O)CC=C(C)C)[C@@H]12 | 0 | / | / | 1 | -1 | 1 | / | /
CCOC(=O)c1cc(NC(=O)c2ccc(C)cc2)c(=O)oc1C(F)(F)F | 0 | -5 | -1 | 0 | 0 | 6 | / | /
Oc1c(C=Nc2ccc(Cl)cn2)sc2ccccc12 | 0 | 8 | 1 | 3 | -1 | 8 | / | /
COc1cc(/C=N/Nc2nncn2N)ccc1OCc1c(C)no[n+]1[O-] | -3 | 3 | -1 | -2 | -2 | -11 | / | /
COc1ccc2nc(NC(=O)c3ccccc3O)sc2c1 | 3 | 130* | 0 | 2 | 0 | 8 | 18 | 33*
CCCCOC(=O)c1ccc(NC(=O)c2cnc3n(c2=O)CCS3)cc1 | -1 | 0 | -2 | -1 | -2 | -3 | / | /
COc1ccc(NC(=O)c2c(Cl)nc3ccccn23)cc1 | 1 | 86* | -1 | -1 | -2 | 1 | 47 | 10
Cc1ccc(C2NC(=O)c3ccccc3N2)s1 (stereo unspecified) | 1 | 100* | 2 | 3 | 0 | 10 | 91* | 19*
